PubChem BioAssay (NCATS)
“And” between values parts separate entries of the source, which are not always exact repeats. Equal values may be shown once. Records with an inconclusive call do not appear. The source made the active and inactive calls. Unless noted, calls follow the shape of the dose curve; as a rule, active = well fitted curve in the direction sought with a large enough effect; inconclusive = small, poorly fitted or top-dose-only effect, or another doubt; inactive = no such curve, though single readings can be large; an effect the other way counts as inactive or inconclusive.

Assays:
[1] = Primary qHTS for inhibitors of La Crosse Virus (LACV) - induced cell death in SH-SY5Y cells (AID 1508616);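 also: top concentration of the series differs between compounds; 0% = infected DMSO wells and 100% = uninfected DMSO wells; higher means more rescue of cells from virus-induced death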
Outline: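 Readout was luminescence from ATPLite 1step added after a 6-day LACV infection (0.01 MOI) of SH-SY5Y cells that had received pin-transferred compound 24 hr after seeding.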

[2] = biological target: Calcium and integrin-binding protein 1 (Homo sapiens) (UniProt Q99828); assay: Primary qHTS for Identification of Calcium Integrin Binding Protein 1 (CIB1) Competitor (AID 1508620); also: potency is read from the fitted curve at half-maximal effect
Sequence of Calcium and integrin-binding protein 1 (Homo sapiens) (Q99828 whole entry, looked up): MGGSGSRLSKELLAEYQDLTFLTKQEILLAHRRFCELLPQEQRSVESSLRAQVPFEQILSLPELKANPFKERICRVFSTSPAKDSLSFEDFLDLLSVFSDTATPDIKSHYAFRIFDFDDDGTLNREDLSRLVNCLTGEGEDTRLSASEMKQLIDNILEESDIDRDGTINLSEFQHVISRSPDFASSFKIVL
Outline: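 Fluorescence polarization competition: CIB1-GST (1 uM final) preincubated with compound 15 min at room temperature, then FITC-labeled alphaIIb peptide (100 nM final) added for another 15 min. Polarization read at Ex 480/Em 540.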

[3] = Counterscreen qHTS for small molecule stabilizers of the endoplasmic reticulum resident proteome: GLuc-NoTag assay (AID 1508627);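 also: SH-SY5Y cells given compound then 100 nM thapsigargin to empty ER calcium; series mostly up to about 76 µM; 0% = thapsigargin alone and -100% = DMSO vehicle control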
Outline: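 SH-SY5Y cells stably expressing constitutively secreted GLuc (no SERCaMP tag) were pre-incubated 5 h, treated with compound for 19 h, then 100 nM thapsigargin for 4 h at 37C; medium GLuc read by coelenterazine luminescence.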

[4] = Confirmatory qHTS for small molecule stabilizers of the endoplasmic reticulum resident proteome: Secreted ER Calcium Modulated Protein (SERCaMP) assay (AID 1508628); also: nearly all actives have a fitted effect of over 40% in size; also: potency is read from the fitted curve at half-maximal effect
Outline: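 We seeded SH-SY5Y-GLuc-SERCaMP cells, added compounds (three concentrations in the primary run, eleven up to 76.6 uM in confirmation), incubated 16 h, depleted ER calcium with thapsigargin, and read luciferase 4 h later.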

[5] = Cell Viability qHTS for small molecule stabilizers of the endoplasmic reticulum resident proteome (AID 1508629); conditions: cell viability counter-screen, 100 nM thapsigargin for final 4 h;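 also: human SH-SY5Y neuroblastoma cells carrying the GLuc-SERCaMP reporter; compound exposure about 46 h in total before the viability read; % is scaled to controls: 0 for no effect and ±100 for the full control effect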
[6] = A High-Content qHTS Against Drug Library for the Identification of Small Molecules that Inhibit DYT1 Early Onset Primary Dystonia-Associated Cell Pathology (AID 1645839; calls by dose curve; also: series mostly up to about 46 µM)
Outline: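 Readout: %pathology, the punctate EGFP-TorsinA distribution from imaging, as the primary channel and cell count as the toxicity counterscreen. HEK293 Flp-In cells expressing delE TorsinA were induced with tetracycline and treated with compound for 48 h.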

[7] = biological target: Cytochrome P450 2D6 (Homo sapiens) (UniProt P10635); assay: Cytochrome P450 family 2 subfamily D member 6 (CYP2D6) small molecule antagonists: luciferase biochemical (cell-free) qHTS assay (AID 1645840; active = well fitted curve in the direction sought with a large enough effect in the repeat runs; an effect the other way counts as inactive or inconclusive; also: nearly all actives have a fitted effect of over 55% in size; also: potency is read from the fitted curve at half-maximal effect)
Sequence of Cytochrome P450 2D6 (Homo sapiens) (P10635 whole entry, looked up): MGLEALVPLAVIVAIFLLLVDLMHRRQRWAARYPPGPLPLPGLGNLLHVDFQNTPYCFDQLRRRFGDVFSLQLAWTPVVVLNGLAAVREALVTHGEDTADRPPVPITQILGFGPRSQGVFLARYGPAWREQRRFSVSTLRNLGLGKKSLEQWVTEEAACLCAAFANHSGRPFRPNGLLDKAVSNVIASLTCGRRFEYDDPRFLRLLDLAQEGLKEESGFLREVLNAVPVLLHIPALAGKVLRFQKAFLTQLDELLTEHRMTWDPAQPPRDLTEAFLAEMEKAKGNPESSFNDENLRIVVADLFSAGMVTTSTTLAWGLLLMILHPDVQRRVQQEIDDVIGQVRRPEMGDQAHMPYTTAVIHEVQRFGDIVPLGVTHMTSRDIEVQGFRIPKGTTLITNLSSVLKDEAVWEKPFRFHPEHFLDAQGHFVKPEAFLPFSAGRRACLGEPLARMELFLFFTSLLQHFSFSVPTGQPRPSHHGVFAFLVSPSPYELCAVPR
Outline: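 P450-Glo luminescent screen: recombinant CYP2D6 enzyme–proluciferin substrate mix preincubated with compound 10 min at room temperature, then NADPH regeneration added for 1 h at room temperature. Detection reagent added for 20 min; luciferin light read as relative luminescence units.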

[8] = biological target: Cytochrome P450 2C9 (Homo sapiens) (UniProt P11712); assay: Cytochrome P450 family 2 subfamily C member 9 (CYP2C9) small molecule antagonists: luciferase biochemical (cell-free) qHTS assay (AID 1645842; active = well fitted curve in the direction sought with a large enough effect in the repeat runs; an effect the other way counts as inactive or inconclusive; also: nearly all actives have a fitted effect of over 55% in size; also: potency is read from the fitted curve at half-maximal effect)
Sequence of Cytochrome P450 2C9 (Homo sapiens) (P11712 whole entry, looked up): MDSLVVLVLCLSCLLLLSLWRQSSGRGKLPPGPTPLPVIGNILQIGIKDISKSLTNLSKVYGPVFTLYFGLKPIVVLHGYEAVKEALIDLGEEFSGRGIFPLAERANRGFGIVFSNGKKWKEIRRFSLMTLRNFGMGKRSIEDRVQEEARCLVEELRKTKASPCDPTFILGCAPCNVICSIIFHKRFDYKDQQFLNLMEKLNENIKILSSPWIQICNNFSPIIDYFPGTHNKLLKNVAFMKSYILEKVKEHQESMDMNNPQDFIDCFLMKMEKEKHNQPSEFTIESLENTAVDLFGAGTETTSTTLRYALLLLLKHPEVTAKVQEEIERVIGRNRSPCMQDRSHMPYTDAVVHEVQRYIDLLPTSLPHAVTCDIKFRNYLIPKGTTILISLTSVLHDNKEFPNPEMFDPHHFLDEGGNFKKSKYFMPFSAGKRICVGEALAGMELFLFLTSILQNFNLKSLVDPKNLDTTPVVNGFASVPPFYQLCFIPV
Outline: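 Luminescence, after 20 min with luciferin detection reagent, reflected CYP2C9 turnover during a 1 h NADPH-driven reaction at 37C. Enzyme-substrate mix contained 0.4% bovine serum albumin and was preincubated with compound 10 min at room temperature.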

[9] = Primary qHTS for inhibitors of nuclear receptor binding SET domain protein 2 (NSD2) in an isogenic RCH-ACV NSD2 p.E1099K mutant (9B) (AID 1645876); also: nearly all actives have a fitted effect of over 70% in size; also: potency is read from the fitted curve at half-maximal effect
[10] = Primary qHTS for inhibitors of nuclear receptor binding SET domain protein 2 (NSD2) in an RCH-ACV wild type WT cells (2C) (AID 1645877); also: nearly all actives have a fitted effect of over 70% in size; also: potency is read from the fitted curve at half-maximal effect
[11] = biological target: Calcium and integrin-binding protein 1 (Homo sapiens) (UniProt Q99828); assay: Confirmatory qHTS for Identification of Calcium Integrin Binding Protein 1 (CIB1) Competitor (AID 1508617); also: nearly all actives have a fitted effect of over 65% in size; also: potency is read from the fitted curve at half-maximal effect
Outline: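 Confirmatory qHTS measures displacement of a FITC-alphaIIb peptide (100 nM) from CIB1-GST (1 uM) by fluorescence polarization. Calcium-containing HEPES buffer, pH 7.4; two 15 min room-temperature incubations.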

[12] = biological target: N-terminal Xaa-Pro-Lys N-methyltransferase 1 (Homo sapiens) (UniProt Q9BV86); assay: Confirmatory qHTS for Inhibitors of N-terminal methyltransferase 1 (NTMT1): MTaseGlo Assay (AID 1645874);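 also: luminescence from SAH made as NTMT1 methylates SPKRIA peptide using SAM; series mostly up to about 100 µM; 0% = DMSO control and -100% = no-enzyme control; nearly all actives have a fitted effect of over 65% in size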
Sequence of N-terminal Xaa-Pro-Lys N-methyltransferase 1 (Homo sapiens) (Q9BV86 whole entry, looked up): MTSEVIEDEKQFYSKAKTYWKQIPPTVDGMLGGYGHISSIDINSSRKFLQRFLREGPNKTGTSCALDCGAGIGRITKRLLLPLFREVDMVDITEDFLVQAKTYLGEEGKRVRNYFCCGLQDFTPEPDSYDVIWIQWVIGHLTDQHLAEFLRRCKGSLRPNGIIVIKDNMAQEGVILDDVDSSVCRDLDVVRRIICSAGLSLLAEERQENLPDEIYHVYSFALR
Outline: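 Preincubation of NTMT1 (125 nM) plus SAM (100 uM) with test compounds lasted 15 min; methylation of 1 uM SPKRIA then proceeded 30 min in the dark at room temperature. Luciferase signal reported SAH produced.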

[13] = biological target: Single-stranded DNA cytosine deaminase (Homo sapiens) (UniProt Q9GZX7); assay: Validation qHTS assay for inhibitors of Activation Induced Cytidine Deaminase (AID): AID signal (AID 1347429); also: % is scaled to controls: 0 for no effect and ±100 for the full control effect
Sequence of Single-stranded DNA cytosine deaminase (Homo sapiens) (Q9GZX7 whole entry, looked up): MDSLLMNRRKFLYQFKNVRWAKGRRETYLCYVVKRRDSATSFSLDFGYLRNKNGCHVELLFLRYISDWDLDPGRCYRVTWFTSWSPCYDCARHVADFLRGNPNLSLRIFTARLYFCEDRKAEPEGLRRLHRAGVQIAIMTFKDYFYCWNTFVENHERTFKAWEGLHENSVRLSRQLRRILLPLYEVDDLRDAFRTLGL
Outline: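 In this coupled qHTS, AID deaminates a FRET-labelled ssDNA substrate in the presence of UDG over 4 hr at room temperature. Compounds span up to 114 uM final.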

[14] = Primary qHTS for small molecule stabilizers of the endoplasmic reticulum resident proteome: Secreted ER Calcium Modulated Protein (SERCaMP) assay (AID 1508630); also: % is scaled to controls: 0 for no effect and ±100 for the full control effect
Outline: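 GLuc-SERCaMP-expressing SH-SY5Y cells, pretreated 16 h with compound, are challenged with thapsigargin to empty ER calcium stores; after 4 h, coelenterazine is added directly to the medium and luminescence is imaged.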

[15] = biological target: Papain (Carica papaya) (UniProt P00784); assay: Primary qHTS assay for inhibitors of the protease papain (AID 1645873);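 also: papain turnover of Z-FR-AMC read as the AMC fluorescence gain over 10 min; series mostly up to about 50 µM; % is scaled to controls: 0 for no effect and ±100 for the full control effect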
Sequence of Papain (Carica papaya) (P00784 whole entry, looked up): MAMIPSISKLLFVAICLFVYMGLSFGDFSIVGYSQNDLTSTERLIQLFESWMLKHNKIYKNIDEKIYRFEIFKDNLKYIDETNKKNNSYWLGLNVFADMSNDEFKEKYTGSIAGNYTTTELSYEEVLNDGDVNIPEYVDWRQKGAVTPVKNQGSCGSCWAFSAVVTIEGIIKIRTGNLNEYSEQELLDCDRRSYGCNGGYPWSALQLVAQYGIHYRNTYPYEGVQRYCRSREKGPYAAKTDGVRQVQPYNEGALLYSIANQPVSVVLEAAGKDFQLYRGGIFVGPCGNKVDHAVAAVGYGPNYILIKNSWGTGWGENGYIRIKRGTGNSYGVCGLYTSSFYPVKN

[16] = biological target: Rap guanine nucleotide exchange factor 3 (Homo sapiens) (UniProt O95398); assay: Confirmatory qHTS for antagonist of cAMP-regulated guanine nucleotide exchange factor 3 (EPAC1) (AID 1645880); also: potency is read from the fitted curve at half-maximal effect; nearly all actives have a fitted effect of over 55% in size
Sequence of Rap guanine nucleotide exchange factor 3 (Homo sapiens) (O95398 whole entry, looked up): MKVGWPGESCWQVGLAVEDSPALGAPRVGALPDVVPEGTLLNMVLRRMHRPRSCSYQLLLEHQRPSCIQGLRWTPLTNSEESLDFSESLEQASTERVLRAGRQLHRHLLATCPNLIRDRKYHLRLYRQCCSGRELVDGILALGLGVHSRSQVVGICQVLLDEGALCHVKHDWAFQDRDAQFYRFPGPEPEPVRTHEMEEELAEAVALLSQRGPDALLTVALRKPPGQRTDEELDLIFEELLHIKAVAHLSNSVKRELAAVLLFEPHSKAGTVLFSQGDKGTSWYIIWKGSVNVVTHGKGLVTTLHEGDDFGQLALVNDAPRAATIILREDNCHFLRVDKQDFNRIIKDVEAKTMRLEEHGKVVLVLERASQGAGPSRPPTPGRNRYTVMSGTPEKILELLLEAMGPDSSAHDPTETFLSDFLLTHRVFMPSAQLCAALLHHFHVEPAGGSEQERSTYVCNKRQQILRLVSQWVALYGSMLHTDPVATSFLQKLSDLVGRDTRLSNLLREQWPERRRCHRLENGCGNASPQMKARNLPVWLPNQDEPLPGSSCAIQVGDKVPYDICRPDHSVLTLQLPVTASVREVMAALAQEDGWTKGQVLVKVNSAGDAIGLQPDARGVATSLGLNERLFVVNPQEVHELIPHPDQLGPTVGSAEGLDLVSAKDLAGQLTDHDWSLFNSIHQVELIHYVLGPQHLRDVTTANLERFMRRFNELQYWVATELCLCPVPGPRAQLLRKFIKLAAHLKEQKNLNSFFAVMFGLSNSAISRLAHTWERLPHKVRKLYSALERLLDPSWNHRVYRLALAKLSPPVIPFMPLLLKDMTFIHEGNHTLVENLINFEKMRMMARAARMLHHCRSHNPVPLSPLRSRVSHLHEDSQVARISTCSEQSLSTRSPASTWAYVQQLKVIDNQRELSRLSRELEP
Outline: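 Nucleotide exchange uses 100 nM EPAC1, 250 nM RAP1B-BODIPY-GDP and 50 uM GDP, with compounds in a concentration-titration series. After 5 min at room temperature, fluorescence (480 nm ex/540 nm em) is read every 5 min for 30 min. Data are normalized to control ATA and DMSO.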

[17] = biological target: Rap guanine nucleotide exchange factor 4 (Homo sapiens) (UniProt Q8WZA2); assay: Confirmatory qHTS for antagonist of cAMP-regulated guanine nucleotide exchange factor 4 (EPAC2) (AID 1645885); also: potency is read from the fitted curve at half-maximal effect; nearly all actives have a fitted effect of over 25% in size
Sequence of Rap guanine nucleotide exchange factor 4 (Homo sapiens) (Q8WZA2 whole entry, looked up): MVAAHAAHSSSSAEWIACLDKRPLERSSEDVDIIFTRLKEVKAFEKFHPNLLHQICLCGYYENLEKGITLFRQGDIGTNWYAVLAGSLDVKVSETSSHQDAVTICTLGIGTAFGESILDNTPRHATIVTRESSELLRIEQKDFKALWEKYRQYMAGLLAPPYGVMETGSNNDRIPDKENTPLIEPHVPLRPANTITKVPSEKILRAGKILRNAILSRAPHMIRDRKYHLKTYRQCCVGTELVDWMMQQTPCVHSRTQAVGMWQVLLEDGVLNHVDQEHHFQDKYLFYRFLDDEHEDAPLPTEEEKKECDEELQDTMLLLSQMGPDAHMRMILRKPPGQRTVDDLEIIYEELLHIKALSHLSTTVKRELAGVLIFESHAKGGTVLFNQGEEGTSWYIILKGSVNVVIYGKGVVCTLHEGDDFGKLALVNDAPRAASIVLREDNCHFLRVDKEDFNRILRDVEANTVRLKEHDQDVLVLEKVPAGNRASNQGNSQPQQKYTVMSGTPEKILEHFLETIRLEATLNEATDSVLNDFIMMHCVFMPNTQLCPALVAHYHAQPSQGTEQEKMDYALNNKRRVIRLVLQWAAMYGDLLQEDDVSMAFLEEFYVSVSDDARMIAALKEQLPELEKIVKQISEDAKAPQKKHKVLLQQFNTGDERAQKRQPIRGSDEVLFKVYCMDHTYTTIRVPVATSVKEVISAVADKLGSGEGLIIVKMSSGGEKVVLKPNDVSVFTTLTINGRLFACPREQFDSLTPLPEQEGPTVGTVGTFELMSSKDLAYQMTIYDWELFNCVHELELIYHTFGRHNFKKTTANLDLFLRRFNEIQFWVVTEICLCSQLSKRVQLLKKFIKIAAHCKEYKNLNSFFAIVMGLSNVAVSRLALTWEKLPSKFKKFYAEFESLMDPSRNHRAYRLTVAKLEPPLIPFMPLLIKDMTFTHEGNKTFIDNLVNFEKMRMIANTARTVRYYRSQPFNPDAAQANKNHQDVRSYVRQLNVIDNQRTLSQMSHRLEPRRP

[18] = biological target: Cytochrome P450 3A4 (Homo sapiens) (UniProt P08684); assay: Cytochrome P450 family 3 subfamily A member 4 (CYP3A4) small molecule antagonists: luciferase qHTS assay (AID 1645841; active = well fitted curve in the direction sought with a large enough effect in the repeat runs; an effect the other way counts as inactive or inconclusive; also: nearly all actives have a fitted effect of over 45% in size)
Sequence of Cytochrome P450 3A4 (Homo sapiens) (P08684 whole entry, looked up): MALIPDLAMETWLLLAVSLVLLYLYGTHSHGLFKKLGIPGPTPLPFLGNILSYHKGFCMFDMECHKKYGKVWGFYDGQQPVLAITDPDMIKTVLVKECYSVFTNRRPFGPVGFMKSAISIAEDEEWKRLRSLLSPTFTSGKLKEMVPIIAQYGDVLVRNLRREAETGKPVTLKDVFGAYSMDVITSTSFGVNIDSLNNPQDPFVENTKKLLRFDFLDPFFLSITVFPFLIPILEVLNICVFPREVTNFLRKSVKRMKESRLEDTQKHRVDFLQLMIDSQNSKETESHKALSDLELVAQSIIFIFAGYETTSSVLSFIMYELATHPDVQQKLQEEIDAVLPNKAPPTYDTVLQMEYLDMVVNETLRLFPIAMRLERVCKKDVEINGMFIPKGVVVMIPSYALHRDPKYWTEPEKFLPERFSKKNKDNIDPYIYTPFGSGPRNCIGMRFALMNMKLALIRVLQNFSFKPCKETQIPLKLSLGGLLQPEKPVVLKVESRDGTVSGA
Outline: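 P450-Glo CYP3A4 enzyme with proluciferin substrate was preincubated with DMSO-dissolved compounds for 10 min at room temperature. NADPH regeneration solution started a 1 h reaction. Detection reagent stopped it, and luminescence was read after 20 min.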

O=C(NO)c1ccccc1
inactive: outcome [1] | Potency [2] | Potency [3] | Potency [4] | max response [5] 2.69% | Potency [6] | Potency [7] | Potency [8]
active: Potency [9] 36.6 µM | Potency [10] 25.9 µM

Fc1ccc(C(c2ccc(F)cc2)N2CCNCC2)cc1
inactive: outcome [1] | Potency [2] | Potency [3] | Potency [4] | Potency [6] | Potency [8] | Potency [9] | Potency [10]

Nc1cc(C(F)(F)F)ccc1S
inactive: outcome [1] | Potency [12]
active: Potency [11] 22.4 µM | Potency [2] 28.2 µM | Potency [7] 15.5 µM | Potency [8] 1.38 µM | Potency [9] 9.44 µM | Potency [10] 15 µM

CC(C)N(CCC(=O)c1ccc2ccccc2c1)Cc1ccccc1
inactive: outcome [13] | Potency [14]
active: Potency [2] 28.2 µM | Potency [9] 6.61 µM and 8.2 µM | Potency [10] 5.25 µM and 11.6 µM

COC(=O)c1c(Cl)c(Cl)c(C(=O)OC)c(Cl)c1Cl
inactive: outcome [1] | Potency [2] | Potency [3] | Potency [4] | max response [5] 10.1% | Potency [6] | Potency [7] | Potency [8] | Potency [9]

COc1ccccc1N1CCN(CCN2C(=O)CC3(CCCC3)CC2=O)CC1
inactive: outcome [13] | outcome [1] | Potency [2] | Potency [14] | outcome [15] | Potency [9] | Potency [10]

O=C(Nc1ccc(S(=O)(=O)N2CCOCC2)cc1)c1cc(Cl)ccc1NS(=O)(=O)c1ccc(Cl)s1
inactive: outcome [1] | Potency [11] | Potency [14] | Potency [9] | Potency [10]
active: Potency [7] 15.5 µM | Potency [8] 0.0436 µM | Potency [16] 35.2 µM | Potency [17] 24.8 µM

CC(C)OC(=O)c1cc2c(OCC(O)CNC(C)(C)C)cccc2[nH]1 (stereo unspecified)
inactive: outcome [1] | Potency [2] | Potency [3] | max response [5] -12.8% | Potency [6] | Potency [8]

CCNC(=O)NCCCOc1cccc(CN2CCCCC2)c1
inactive: outcome [1] | Potency [2] | Potency [14] | Potency [6]

COc1cc(OC)nc(O[C@H](C(=O)O)C(OC)(c2ccccc2)c2ccccc2)n1
inactive: outcome [1] | Potency [2] | Potency [14] | Potency [6] | Potency [7] | Potency [8]

Cc1ccc(Cl)c(OCC(O)CNC(C)(C)C)c1 (stereo unspecified)
inactive: outcome [1] | Potency [2] | Potency [14] | Potency [6] | Potency [8] | Potency [9]
active: Potency [7] 1.74 µM

O=C(O)c1ccccc1Nc1cc(Cl)ccc1C(=O)O
inactive: outcome [1] | Potency [2] | Potency [14] | Potency [6] | Potency [7] | Potency [8] | Potency [9]

COC(=O)[C@H]1[C@H]2C[C@@H]3c4[nH]c5cc(OC)ccc5c4CCN3C[C@H]2C[C@@H](OC(=O)/C=C/c2ccc(O)c(OC)c2)[C@@H]1OC
active: Potency [4] 20 µM | Potency [9] 4.73 µM | Potency [10] 4.73 µM
inactive: outcome [1] | Potency [2] | Potency [7]

CCOC(=O)NNc1ccc(N(CC)CC(C)O)nn1 (stereo unspecified)
inactive: outcome [1] | Potency [2] | Potency [14] | Potency [6] | Potency [7] | Potency [8] | Potency [9]

CN(C)C(=O)CNC(=O)Cc1ccccc1
inactive: outcome [1] | Potency [2] | Potency [14] | Potency [6] | Potency [7] | Potency [18] | Potency [8] | Potency [9] | Potency [10]

CCCC(=O)Nc1ccc(O)c(C(C)=O)c1
inactive: outcome [1] | Potency [2] | Potency [4] | max response [5] 11.5% | Potency [6] | Potency [7] | Potency [8] | Potency [9] | Potency [10]

CNC[C@H](O)[C@@H](O)[C@H](O)[C@H](O)CO
inactive: outcome [1] | Potency [2] | Potency [14] | Potency [6] | Potency [7] | Potency [8]

CC(C(=O)O)c1ccc(/C=C2\CCCCC2=O)cc1 (stereo unspecified)
inactive: outcome [1] | Potency [2] | Potency [14] | Potency [6] | Potency [7] | Potency [8] | Potency [9]

O=C(O)CCC(=O)OC[C@@H](NC(=O)C(Cl)Cl)[C@H](O)c1ccc([N+](=O)[O-])cc1
inactive: outcome [1] | Potency [2] | Potency [14] | Potency [6] | Potency [7]

CC(CC1c2ccccc2CCc2ccccc21)CN(C)C (stereo unspecified)
inactive: outcome [1] | Potency [2] | Potency [3] | Potency [8]
active: Potency [7] 0.246 µM

Cc1cccc(N(C)C(=S)Oc2ccc3c(c2)C2CCC3C2)c1 (stereo unspecified)
active: Potency [8] 7.76 µM
inactive: outcome [1] | Potency [2] | Potency [14] | Potency [6] | Potency [7] | Potency [9]

CCOC(=O)O[C@]1(C(=O)OCCl)CC[C@H]2[C@@H]3CCC4=CC(=O)C=C[C@]4(C)[C@H]3[C@@H](O)C[C@@]21C
inactive: outcome [1] | Potency [2] | Potency [14] | Potency [6] | Potency [7] | Potency [8] | Potency [9]

COCCOCC(OC)OC
inactive: outcome [1] | Potency [2] | Potency [14] | Potency [6] | Potency [7] | Potency [18] | Potency [8] | Potency [9] | Potency [10]

CO[C@@H]1[C@@H](O[C@@H]2O[C@H](C)[C@@H](O[C@H]3C[C@@](C)(O)[C@@H](O)[C@H](C)O3)[C@H](N(C)C)[C@H]2O)[C@@H](CC=O)C[C@@H](C)[C@@H](O[C@@H]2CC[C@H](N(C)C)[C@@H](C)O2)/C=C/C=C/C[C@@H](C)OC(=O)C[C@H]1OC(C)=O
inactive: outcome [1] | Potency [2] | Potency [14] | Potency [6] | Potency [7] | Potency [8]

COc1cc(/C=C/C(N)=O)cc(OC)c1OC
inactive: outcome [1] | Potency [2] | Potency [14] | Potency [6] | Potency [7] | Potency [8]

C=CCNc1nc(NCC=C)nc(N2CCN(C(c3ccc(F)cc3)c3ccc(F)cc3)CC2)n1
inactive: outcome [1] | Potency [2] | max response [5] 26.9% | Potency [6] | Potency [7] | Potency [8]
